The source of these data is PubChem BioAssay (NCATS).

SMILES strings stand for the structures. Where “and” joins values, the source holds several entries; their conditions need not be identical. Identical values can stand only once. Inconclusive results are not listed. Where a call stands in place of a potency, no number is given. Calls of active or inactive are those of the source. Calls follow the shape of the dose curve; as a rule, active = well fitted cell-killing curve with a large enough effect; inconclusive = small, poorly fitted or top-dose-only effect; inactive = flat fitted curve, though single readings scatter.
Potency is read from the fitted curve at half-maximal effect.

This test in a line: Cell Viability - LYMP2-019 (AID 973). Also: nearly all actives have a fitted effect of over 55% in size. To be noted: LYMP2-019 lymphoblastoid cell line viability; series mostly up to 92.2 µM. The text has this: NIH Chemical Genomics Center [NCGC]
NIH Molecular Libraries Screening Centers Network [MLSCN]
National Institutes of Environmental Health Sciences [NIEHS]
National Toxicology Program [NTP]
We have developed a 1536-well cell-based assay for quantitative high throughput screening (qHTS) against a number of cell lines to determine in vitro cytotoxicity of small molecules. This particular assay uses a human lymphoblastoid cell line (LYMP2-019) purchased from Coriell Institute for Medical Research.
NCGC Assay Protocol Summary:
The CellTiter-Glo luminescent cell viability assay (Promega) is a homogeneous method to measure the number of viable cells in culture. The end point readout of this assay is based on quantitation of intracellular ATP, an indicator of metabolic activity, using the luciferase reaction. Luciferase catalyzes the oxidation of beetle Luciferin to oxyluciferin and light in the presence of ATP. The luminescent signal is proportional to amount of ATP present.
Using the CellTiter-Glo luminescent cell viability assay, the amount of cellular ATP was measured in the lymphoblastoid cell line with complete culture medium following compound treatment for 24 hours. The assay was performed in opaque white Kalypsys 1536-well plates. In the screen, tetraoctylammonium bromide was used as positive control. Library compounds were measured for their ability to cause acute toxicity in the cell line, as reflected by a decrease in intracellular ATP levels, in a concentration-dependent manner. […] AC50 values were determined from concentration-response data modeled with the standard Hill equation.
qHTS protocol for CellTiter Glo lymphoblastoid cellular assay
[Step] [Parameter] [Value] [Description]
1. Reagent; 5 uL; 2500 lymphoblastoid cells/well
2. Time; 5 hr; 37 C incubation
4. Controls; 23 nL; Tetraoctylammonium bromide 6.4pM to 92 uM
5. Time; 24 hr; 37 C incubation
6. Reagent; 5 uL; CellTiter Glo reagent
7. Time; 30 min; Room Temperature
8. Detection; Luminescence; Viewlux plate reader
Keywords: cell viability, cytotoxicity, lymphoblastoid cell line, luminescence, NTPHTS, NTPHTS_NCGC, NIEHS, DSSTox, MLSMR, MLSCN, NIH Roadmap, qHTS, NCGC
Turning to `Clc1ccccc1Cl`, the Potency result is “inactive”.
The figure for `CC(C)(C)c1cc(O)ccc1O` is 50.1 µM (active); for `CCCCCl` it is “inactive”.
The entry for `ClCC1CO1` (stereo not given) is “inactive”; for `O=CC=O` it is “inactive”.
For `Oc1cc(Cl)c(Cl)cc1Cl`, the Potency result was “inactive”.
For `O=Cc1ccco1`, the Potency result is “inactive”.
For the compound `[O]=[Cd]`, the Potency entry is “inactive”.
Consider `C[C@H]1CC[C@@H]2[C@@H](C)[C@H]3[C@H](C[C@H]4[C@@H]5CC=C6CC(O[C@@H]7O[C@H](CO)[C@H](O)[C@H](O[C@@H]8O[C@H](CO)[C@@H](O)[C@H](O)[C@H]8O)[C@H]7O[C@H]7O[C@@H](C)[C@H](O)[C@@H](O)[C@H]7O)CC[C@]6(C)[C@H]5CC[C@]34C)N2C1` (stereo not given in full), for which the Potency is 39.8 µM (active).
On to `ClC=C(Cl)Cl`, for which the Potency entry is “inactive”.
The same measure for `CCOC(=O)c1ccccc1C(=O)OCC`: “inactive”; for `[Cl-].[Cl-].[Hg+2]`: 10 µM (active).
The same measure for `S=C=S`: “inactive”.
With `O=[N+]([O-])c1ccccc1`, the Potency result was “inactive”.
The entry for `C=CCN=C=S` is “inactive”.
With `NNC(N)=O`, the Potency entry was “inactive”.
On to `CC(C)Nc1ccc(Nc2ccccc2)cc1`, for which the Potency is 25.1 µM (active).
The entry for `C[C@H]1CCC[C@H](O)CCCCCc2cc(O)cc(O)c2C(=O)O1` is “inactive”; for `CC(C)CCON=O` it is “inactive”.
The same measure for `O=C/C=C/c1ccccc1`: “inactive”; for `O=C(O)C(Cl)(Cl)Cl`: “inactive”; for `O=C1C=CC(=O)C=C1`: 50.1 µM (active).
The same measure for `CCCCCCCCOC(=O)c1ccccc1C(=O)OCCCCCCCC`: “inactive”; for `COC1=CC(=O)O[C@@H](/C=C/c2ccccc2)C1`: “inactive”; for `O=C1CCO1`: “inactive”.
As to `O=[N+]([O-])c1ccc(F)c([N+](=O)[O-])c1`, the Potency entry is “inactive”.
Turning to `[O]=[Cr](=[O])([OH])[O][Cr](=[O])(=[O])[OH]`, the Potency was 12.6 µM (active) and 10 µM (active).
The entry for `COc1ccc2c(c1OC)C(=O)OC2C1c2cc3c(cc2CCN1C)OCO3` (stereo not given) is “inactive”; for `O=C1C2CC=CCC2C(=O)N1SC(Cl)(Cl)Cl` (stereo not given) it is 3.98 µM (active) and 5.01 µM (active).
With `ClC(Cl)(Cl)Cl`, the Potency entry was “inactive”.
